Assay [1] can be described thus: A549 cell viability effects, profiling panel, calcein-AM fluorescence, 48 h, basal (AID 1162). The settings on record: higher = more signal.
Assay [2] is described as follows: adipocyte viability effects, profiling panel, cell-based, 3T3-L1 adipocytes, calcein-AM fluorescence, 48 h, basal (AID 1163). The settings on record: 3T3-L1 adipocytes viability, higher = more signal.
A short description of assay [3]: HepG2 cell viability effects, profiling panel, calcein-AM fluorescence, 48 h, basal (AID 1164). The settings on record: higher = more signal.
Assay [4] can be described thus: MM1S cell viability effects, profiling panel, calcein-AM fluorescence, 48 h, basal (AID 1165).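 Note: viability of MM1S multiple myeloma cells under basal unstimulated conditions.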 The settings on record: higher = more signal.
Assay [5] in a line: basal RPMI8226 viability, no added stimulus, profiling panel, cell-based, calcein-AM fluorescence, 48 h, PK04 Diversity Set (AID 1166).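 Note: cells grown under basal conditions without added stimulus.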 The settings on record: RPMI8226 myeloma viability, higher = more signal.
Assay [6] is described as follows: basal HepG2 mitochondrial membrane potential changes, profiling panel, cell-based, JC-1 fluorescence, 24 h, 100 nL compound (AID 1167). The settings on record: higher = more signal.
Assay [7] in a line: basal 3T3-L1 adipocyte mitochondrial potential changes, profiling panel, cell-based, JC-1 fluorescence, 3T3-L1 adipocytes, 24 h, 100 nL compound (AID 1168). The settings on record: JC-1 mitochondrial fluorescence, higher = more signal, called active from +8 up or from −8 down.
A short description of assay [8]: basal RPMI8226 mitochondrial membrane potential changes, profiling panel, cell-based, JC-1 fluorescence, 24 h, 100 nL compound (AID 1169). The note with it: RPMI8226 myeloma, JC-1 mitochondrial potential fluorescence, higher = more signal.
Assay [9] can be described thus: basal MM1S mitochondrial membrane potential changes, profiling panel, cell-based, JC-1 fluorescence, 24 h, 100 nL compound (AID 1170). The settings on record: higher = more signal.
Assay [10] is described as follows: A549 lung cancer cell viability effects, profiling panel, resazurin fluorescence, 24 h, PK04 Diversity Set (AID 1171). The settings on record: higher = more signal, called active from +8 up or from −8 down. For orientation: Resazurin is reduced to fluorescent resorufin, in cell work by metabolically active cells.

Structures are written as SMILES. Active and inactive are the calls of the source.

These results are taken from PubChem BioAssay.
Note: test concentration not given here.

Take `CCCC[C@H]1CN2[C@@H](CC[C@@H](C)[C@@H]2c2ccc(Br)cc2)C(=O)O1`: the z-score was 0.214 in [1]; 0.544 in [2]; -0.189 in [3]; -0.256 in assay [4]; -0.238 in [5]; 0.13 in [6]. Further, the z-score in assay [7] is -0.206 (inactive); in [8], -0.221; in assay [9], 0.94; in assay [10], 0.8 (inactive).

On to `COc1ccc(COC(=O)NN=C2C[C@@H](O)[C@@H](O)[C@@H]3[C@@H]4C(=O)N(C[C@@H]5CCCO5)C(=O)[C@@H]4CC[C@H]23)cc1`, for which the z-score in assay [1] was 0.0369; in assay [2] it was -0.0792; in assay [3] it was -0.592; in [4] it was 0.634; in [5] it was -0.107; in assay [6] it was -0.402. The z-score in assay [7] is -1.22 (inactive); in [8], -0.148; in assay [9], -1.02; in assay [10] it was -0.0101 (inactive).

Take `CCOC(=O)[C@H](Cc1ccccc1)NC(=O)CCC1CC(OC(=O)NCc2cccc3ccccc23)CC2(CCCC(COC(=O)NCc3ccc4c(c3)OCO4)O2)O1` (stereo not given in full): the z-score in assay [1] was 0.664; in assay [2] it was -0.171; in assay [3], 0.78; in assay [4], 0.505; in [5] it was -1.48; in assay [6], 0.561. The z-score in assay [7] is 0.953 (inactive); in assay [8], -0.675; in assay [9], -0.239; in assay [10] it was -0.269 (inactive).

On to `CON=C(C)CCN1CCc2nc(-c3ccccc3)c(-c3ccccc3)cc2C1`, for which the z-score was -0.119 in assay [1]; 0.728 in assay [2]; 0.0133 in [3]; -2.98 in assay [4]; -1.5 in [5]; 1.03 in assay [6]. Also, the z-score is -0.144 (inactive) in assay [7], -0.0566 in assay [8], 0.446 in assay [9] and 1.73 (inactive) in assay [10].

As to `C=CC[C@@H]1C=C[C@H](ON=C[C@@H](NS(=O)(=O)c2ccc(C)cc2)[C@H](C)C=CCC(=O)OC)[C@@H](CO)O1`, the z-score in assay [1] is 0.309; in assay [2], 0.359; in [3] it was 0.405; in [4] it was 0.465; in [5], -0.915; in assay [6], -0.836. Also, the z-score in assay [7] is -0.959 (inactive); in assay [8], 0.117; in assay [9], -0.979; in assay [10], -1.03 (inactive).

`O=C(NCCC[N+]1=CC=NC1c1ccccc1)N1CCCc2nc(-c3ccc(Br)cc3)ccc21` (stereo not given): the z-score in assay [1] was 0.478; in assay [2], -1.13; in assay [3] it was -0.598; in assay [4], -2.52; in assay [5], -0.77; in assay [6], 1.13. The z-score in assay [7] is -0.141 (inactive); in [8], 0.184; in [9], -0.404; in assay [10] it was 0.811 (inactive).

`CC(C)=CCCC(C)=CCON=C1C[C@@H](O)[C@@H](O)[C@@H]2[C@@H]3C(=O)N(C4CCCCC4)C(=O)[C@@H]3CC[C@H]12`: the z-score was -0.529 in assay [1]; -0.735 in [2]; -0.0977 in assay [3]; -2.9 in [4]; -0.201 in assay [5]; -1.47 in [6]. The z-score in assay [7] is -0.444 (inactive); in assay [8], -0.467; in assay [9], -1.4; in [10], -0.587 (inactive).

With `CC(C)CON=C1C[C@@H](O)[C@@H](O)[C@@H]2[C@@H]3C(=O)N([C@@H](C)c4ccccc4)C(=O)[C@@H]3CC[C@@H]12`, the z-score in [1] is -0.398; in [2], -0.63; in [3], -0.829; in assay [4], -0.79; in assay [5], 0.336; in assay [6] it was -0.889. Also, the z-score is -0.72 (inactive) in [7], 0.638 in assay [8], -0.389 in assay [9] and 0.0092 (inactive) in assay [10].

Take `CCc1cc2c(nc1CC)CCN(CCC(C)=NOC(C)CN1CCCCc3nc(C)c(C)cc31)C2` (stereo not given): the z-score was 0.115 in [1]; 0.97 in assay [2]; 0.101 in assay [3]; -2.89 in assay [4]; -0.51 in [5]; 6.12 in assay [6]. In addition, the z-score in assay [7] is -1.02 (inactive); in [8], -0.39; in [9] it was -0.104; in [10], 0.639 (inactive).

In the case of `COC(=O)[C@H](C)NC(=O)CCC1CC(OC(=O)NCCc2ccc(F)cc2)CC2(CCCC(COC(=O)NCCc3ccccc3OC)O2)O1` (stereo not given in full), the z-score in assay [1] was -0.0621; in [2], -0.825; in assay [3] it was 0.308; in assay [4] it was 0.636; in assay [5], -0.285; in assay [6] it was 0.15. Moreover, the z-score is 0.766 (inactive) in assay [7], 0.0549 in assay [8], -0.876 in assay [9] and 0.0778 (inactive) in [10].

Turning to `COC(=O)[C@H](C)NC(=O)CCC1CC(OC(=O)NCc2ccc3c(c2)OCO3)CC2(CCCC(COC(=O)NCCC(C)C)O2)O1` (stereo not given in full), the z-score in [1] was -0.121; in [2] it was 0.114; in assay [3] it was -1.19; in assay [4], -3.18; in [5] it was -2.13; in assay [6], -0.523. In addition, the z-score in [7] is -0.452 (inactive); in assay [8], -0.253; in assay [9], 0.177; in assay [10], 0.442 (inactive).

For the molecule `CCOC(=O)[C@H](CC(C)C)NC(=O)CCC1CC(OC(=O)NCc2ccc3c(c2)OCO3)CC2(CCCC(COC(=O)NCc3ccccc3)O2)O1` (stereo not given in full), the z-score in assay [1] was -0.547; in [2] it was -0.654; in [3], -1.38; in assay [4], -3.45; in [5], -1.58; in [6], -0.439. Moreover, the z-score is 0.195 (inactive) in [7], 0.0575 in assay [8], 0.277 in assay [9] and 1.06 (inactive) in assay [10].
